# Source: PubChem BioAssay AID504385 (National Center for Advancing Translational Sciences (NCATS), 2011)
# Calls of active or inactive are those of the source. How the calls were made is not given here.
# Target: Lutropin-choriogonadotropic hormone receptor (Homo sapiens) (UniProt P22888)
# Experiment: Counterscreen for antagonists of the thyroid stimulating hormone receptor: ELISA activity in a Luteinizing Hormone Receptor cell line
# Details: HEK293 LHR cells, LH-induced cAMP ELISA
# Excerpt: TSH is an alpha/beta heterodimeric glycoprotein hormone secreted from the anterior pituitary gland which belongs to the glycoprotein hormone family. The actions of TSH are mediated by a seven-transmembrane receptor, which upon TSH binding couples preferentially to the G-alpha (s) protein (Gs), resulting in activation of adenylate cyclase and increase in cyclic adenosine 3', 5' monophosphate (cAMP). The TSH receptor (THSR) is mainly expressed in thyroid follicular cells and regulates their growth and function. This cell based assay was conducted on a TSHR transfected HEK 293 cell line, measuring cAMP stimulation using antibody-based Homogeneous Time Resolved Fluorescence (HTRF). Our goal is to identify small molecules that will inhibit (antagonize) the thyroid-stimulating hormone receptor (TSHR), a member of the 7 transmembrane-spanning receptor (7TMR) family of cell surface receptors. TSHR-mediated hyperthyroidism is important in thyroid pathology. The development of small molecule antagonists of TSHR may lead to therapeutic approaches for TSHR-mediated hyperthyroidism caused by constitutively activating mutations or stimulating auto-antibodies associated with Graves' disease. Graves' disease is the leading cause of hyperthyroidism and is caused by autoantibodies that stimulate TSHR (TsAbs) causing thyroid growth and unregulated overproduction of thyroid hormones and existing treatments have liabilities (agranulocytosis). In addition, TSHRs are known to be expressed in multiple extrathyroidal tissues including bone, brain, kidney, testis, fat and cells of the immune system but the role of the TSHR in these tissues is not clear. Therefore, TSHR antagonists/inverse agonists could be used as probes of extrathyroidal TSHR function. Finally, TSHR inverse agonists, which are a subclass of antagonists that inhibit agonist-independent (or basal or constitutive) TSHR signaling, could be used to inhibit TSH-independent signaling in patients with recurrent or metastatic thyroid cancer who are receiving thyroid hormone to suppress TSH. In order to confirm specificity of the compounds to the TSHR, a confirmatory assay was conducted on a similar family member, the Luteinizing Hormone Receptor, transfected into a HEK 293 cell line, using an orthogonal detection technology to measure cAMP stimulation: an ELISA based cAMP competition assay using cAMP-Screen Direct System (Applied Biosystems, Foster City, CA)/
# Transiently transfected HEK-EM 293 cells or cells stably expressing LHR were seeded into 96-well plates at a density of 7 x10^4 cells per well in DMEM containing 10% FBS. Cells were cultured for 24 h before incubation for 20 min in HBSS/10 mM HEPES (pH 7.4). To determine the effect of the compound on LH induced LHR activity, cells were incubated for 20 min with the compound in HBSS/HEPES without IBMX and subsequently for 40 min with bovine LH (Sigma) and the compound in HBSS/HEPES supplemented with 1 mM IBMX at 37 C. The levels of cAMP in cells incubated in HBSS/HEPES without IBMX were subtracted in all experiments. After aspiration of the incubation medium, cells were lysed using lysis buffer of the cAMP-Screen Direct system (Applied Biosystems, Foster City, CA). The cAMP content of the cell lysate was determined using the method described in the manufacturer's protocol. The chemiluminescence signal was measured in a VICTOR3 V 1420 multilabel counter (PerkinElmer, Norwalk, CT). The potency (IC50) of the ligands were obtained from dose-response curves by data analysis with GraphPad Prism 4 for Windows.
# Sequence of Lutropin-choriogonadotropic hormone receptor (Homo sapiens) (P22888 whole entry, looked up): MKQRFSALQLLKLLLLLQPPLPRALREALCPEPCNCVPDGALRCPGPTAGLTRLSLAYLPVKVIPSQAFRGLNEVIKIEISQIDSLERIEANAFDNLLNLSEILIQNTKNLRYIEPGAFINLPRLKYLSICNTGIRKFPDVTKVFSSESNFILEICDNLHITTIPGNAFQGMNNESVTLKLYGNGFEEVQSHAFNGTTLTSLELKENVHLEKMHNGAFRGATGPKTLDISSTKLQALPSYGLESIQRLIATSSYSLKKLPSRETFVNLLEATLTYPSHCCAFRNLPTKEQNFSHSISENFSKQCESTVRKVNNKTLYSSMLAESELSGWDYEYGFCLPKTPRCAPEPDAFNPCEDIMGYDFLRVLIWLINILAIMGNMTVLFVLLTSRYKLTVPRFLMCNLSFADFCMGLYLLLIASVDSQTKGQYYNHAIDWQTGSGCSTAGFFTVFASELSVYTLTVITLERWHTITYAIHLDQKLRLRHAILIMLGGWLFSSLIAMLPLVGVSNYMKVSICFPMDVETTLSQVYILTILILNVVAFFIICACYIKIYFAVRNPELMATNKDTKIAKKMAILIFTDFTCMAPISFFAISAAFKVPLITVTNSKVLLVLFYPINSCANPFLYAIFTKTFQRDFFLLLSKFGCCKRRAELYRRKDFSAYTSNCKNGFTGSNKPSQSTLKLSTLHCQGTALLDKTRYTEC
Compound,outcome,IC50
CCc1cccc(CC)c1OCc1cc(C2Nc3ccccc3C(=O)N2Cc2ccco2)ccc1OC (configuration not stated),inactive,
COc1ccc(C2Nc3ccccc3C(=O)N2Cc2ccco2)cc1COc1c(C)cc(NC(C)=O)cc1C (configuration not stated),inactive,
COc1ccc(C2Nc3ccccc3C(=O)N2Cc2ccc(C)o2)cc1COc1c(C)cccc1C (configuration not stated),inactive,
COc1ccc(C2Nc3ccccc3C(=O)N2Cc2cccnc2)cc1COc1c(C)cccc1C (configuration not stated),inactive,
Cc1cccc(C)c1OCc1cccc(C2Nc3ccccc3C(=O)N2Cc2ccco2)c1 (configuration not stated),inactive,
COc1ccc(C2Nc3ccccc3C(=O)N2Cc2ccco2)cc1COc1c(C)cccc1C (configuration not stated),,0.48 µM (active)
COc1ccc(C2Nc3ccccc3C(=O)N2Cc2ccco2)cc1CSc1c(C)cccc1C (configuration not stated),inactive,
